# Results filed as inconclusive are left out. Active and inactive are the calls of the source. Unless noted, calls follow the shape of the dose curve; as a rule, active = well fitted curve in the direction sought with a large enough effect; inconclusive = small, poorly fitted or top-dose-only effect, or another doubt; inactive = no such curve, though single readings can be large; an effect the other way counts as inactive or inconclusive.
# Key:
# [1] = qHTS assay for small molecule disruptors of mitochondrial membrane potential screened against the NCATS CANVASS Library (AID 1347389); conditions: HepG2 mitochondrial membrane potential, m-MPI red/green ratio, 1.5 h; series mostly up to 91.4 µM
# Outline: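 Cells (HepG2) seeded the day before received compound or DMSO for 1 hr, then Mito-MPS dye for 30 min at 37C; emission at 590 nm over 535 nm gave the polarization signal.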
# [2] = Secretion counterscreen for inhibitors of the SERCaMP assay screened against the NCATS CANVASS Library (AID 1347390); conditions: SH-SY5Y constitutive GLuc secretion, luminescence, 20 h; series mostly up to 76.6 µM
# Outline: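 Counterscreen identifying compounds that disrupt secretion, using SH-SY5Y cells with a constitutively secreted Gaussia luciferase reporter. A 20 h compound exposure (top 77 uM) precedes luminescent detection with coelenterazine.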
# [3] = qHTS for activators of Nrf2/ARE signaling pathway screened against the NCATS CANVASS Library (AID 1347391); conditions: ARE-bla HepG2, beta-lactamase reporter, 16 h; series mostly up to 91.4 µM
# Outline: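 Activation of Nrf2/ARE was scored in ARE-bla HepG2 cells after 16 h compound exposure using CCF4 beta-lactamase fluorescence ratio readings.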
# [4] = qHTS for activators of dead-cell proteases activity screened against the NCATS CANVASS Library (AID 1347392); conditions: HepG2 cytotoxicity, dead-cell protease luminescence, 5 h; series mostly up to 91.4 µM
# Outline: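 HepG2, 2000 cells/well, 18 h attach; cpd 11-pt, 5 h 37C 5% CO2; CytoTox-Glo (AAF-aminoluciferin) 15 min RT; luminescence read.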
# [5] = Vero-766 cells viability qHTS against the NCATS CANVASS Library: Counterscreen for Zika virus inhibition assay (AID 1347394); conditions: Vero 766 viability, CellTiter-Glo luminescence, 72 h; series mostly up to 91.4 µM
# Outline: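 This cytotoxicity counterscreen uses African green monkey Vero 766 cells in the absence of Zika virus. Compounds are incubated with cells for 72 h, and ATP-based luminescence reports viability.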
# [6] = qHTS for inhibitors of Wild type Zika virus screened against the NCATS CANVASS Library (AID 1347396); conditions: Vero cells, Zika virus CPE, CellTiter-Glo, 72 h; series mostly up to 91 µM
# Outline: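 Vero 766 (African green monkey) cells, 1000 per well, attached overnight, then compounds were added in an 11-point series before wild-type Zika virus infection. After 72 h at 37C, cell viability was read as CellTiter Glo luminescence.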
# [7] = Redox Reaction Profiling qHTS: Assay Interference Panel against the NCATS CANVASS Library (AID 1347401); conditions: resazurin-DTT redox cycling, fluorescence, 15 min; series mostly up to 57.1 µM
# Outline: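 Fluorescence read-out (525 nm excitation, 598 nm emission) at time zero and after 15 min in the dark tracked resorufin formation. Mix: 5 uM resazurin, 200 uM DTT, HEPES pH 7.3 buffer with NaCl.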
# [8] = qHTS for inhibitors of Rabies Virus screened against the NCATS CANVASS Library (AID 1347402; calls by dose curve); conditions: Rabies virus infection cell assay; series mostly up to 91 µM
# [9] = qHTS for inhibitors of ER calcium dysfunction: SERCaMP assay screened against the NCATS CANVASS Library (AID 1347393); conditions: SH-SY5Y GLuc-SERCaMP secretion, thapsigargin, luminescence
# Outline: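 SH-SY5Y GLuc-SERCaMP, 1000 cells/well, 4 h attach; cpd 16 h, 37C/5% CO2; thapsigargin (added as 6x 600 nM) 4 h; coelenterazine; luminescence. Reduced reporter release = ER Ca stabilization.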
# [10] = Viability qHTS for inhibitors of the SERCaMP assay screened against the NCATS CANVASS Library (AID 1347400); conditions: SH-SY5Y SERCaMP cells viability, CellTiter-Glo, 48 h; series mostly up to 183 µM
# Outline: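 Measures loss of viability in SERCaMP reporter SH-SY5Y cells treated for 48 h with compounds; luminescent ATP detection by CellTiter-Glo.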
# [11] = Primary qHTS for Huh7 cytotoxicity: counterscreen for inhibitors of MERS-S pseudotyped particle cell entry (AID 1479147; calls by dose curve); conditions: cell viability read-out; outcome: at 57.1 µM (top of the series) unless noted; series mostly up to 57.1 µM
# [12] = qHTS to identify inhibitors of the type 1 interferon - major histocompatibility complex class I in skeletal muscle: primary screen against the NCATS Mechanism Interrogation Plate v5.0 (MIPE) Libary (AID 1347411); conditions: iHSKM cells + IFN-b, HiBiT-tagged MHC-I luminescence, 24 h; series mostly up to 45.8 µM
# Outline: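 IFN-beta-driven (4 ng/ml) HLA-B-HiBit expression in CRISPR-tagged C25cl48 myoblasts; compounds 11-pt, 1:3, max 46 uM, 24 hr exposure; lytic NanoLuc complementation luminescence.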
# [13] = qHTS to identify inhibitors of the type 1 interferon - major histocompatibility complex class I in skeletal muscle: primary screen against the NCATS LOPAC collection (AID 1347405); conditions: iHSKM muscle cells, IFN-b-induced MHC-I HiBiT luminescence, 24 h; series mostly up to 45.9 µM
# Outline: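 IFN-beta-stimulated (4 ng/ml) HLA-B HiBiT knock-in myoblasts, compound-treated 24 hrs up to 46 uM final; signal via LgBiT complementation and furimazine luminescence.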
# [14] = Validation qHTS assay for inhibitors of Activation Induced Cytidine Deaminase (AID): UDG Counterscreen signal (AID 1347427); conditions: biochemical UDG counterscreen, fluorescence signal; series mostly up to 115 µM
# Outline: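 Fluorescence at 560 nm excitation, 665 nm emission reports UDG signal after 250 mM NaOH (2x) addition and 30 min. Enzymes (AID 1 uM, UDG 2 U/mL, at 4/3x) preincubated 10 min with compound, then 4 h with 4x 250 nM DJC20/DJC23 substrate at room temperature.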
# [15] = molecular target: Single-stranded DNA cytosine deaminase (Homo sapiens) (UniProt Q9GZX7); test: Validation qHTS assay for inhibitors of Activation Induced Cytidine Deaminase (AID): AID signal (AID 1347429); conditions: Recombinant AID, FRET ssDNA deamination with UDG, fluorescence; series mostly up to 115 µM
# Outline: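 Compounds (up to 114 uM final) are tested against AID plus UDG using DJC20/DJC23 FRET substrate. Reactions incubate 4 hr at room temperature, receive NaOH for 30 min, and are read at Ex 540/Em 590 nm.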
# [16] = Primary qHTS for inhibitors of SARS-S pseudo-typed particle cell entry (AID 1479145; calls by dose curve); conditions: SARS-S pseudotyped particle cell entry, luciferase reporter; outcome: at 57.1 µM (top of the series) unless noted; series mostly up to 57.1 µM
# [17] = qHTS for inhibitors of adenylyl cyclases using a fission yeast platform: a pilot screen against the NCATS LOPAC library (AID 1347410); conditions: S. pombe CHP2027, fbp1-GFP fluorescence, 18 h; series mostly up to 57.5 µM
# Outline: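 Growth medium went into the plates first, then compounds were pinned (final up to 57 µM), then CHP2027 yeast were added. Plates were incubated overnight (18 h) at 30C in the dark, and GFP was measured by laser scanning cytometry.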
# Single-stranded DNA cytosine deaminase (Homo sapiens), sequence (Q9GZX7 whole entry, looked up): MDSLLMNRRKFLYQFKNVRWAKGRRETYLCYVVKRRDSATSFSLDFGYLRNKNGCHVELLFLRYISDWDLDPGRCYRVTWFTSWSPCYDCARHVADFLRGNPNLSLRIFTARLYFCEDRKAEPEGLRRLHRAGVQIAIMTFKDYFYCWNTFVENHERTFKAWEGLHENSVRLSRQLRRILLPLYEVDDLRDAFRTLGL
structure (smiles),measurement,setting,value
COc1ccc2[nH]cc(CCN)c2c1,outcome,[1],inactive
same,outcome,[2],inactive
same,outcome,[3],inactive
same,outcome,[4],inactive
same,outcome,[5],inactive
same,outcome,[6],inactive
same,outcome,[7],inactive
same,outcome,[8],inactive
O=C1C[C@@H]2OCC=C3CN4CC[C@]56c7ccccc7N1[C@H]5[C@H]2[C@H]3C[C@H]46,outcome,[1],inactive
same,outcome,[2],inactive
same,outcome,[3],inactive
same,outcome,[4],inactive
same,Potency,[9],59.6 µM (active)
same,outcome,[5],inactive
same,outcome,[6],inactive
same,outcome,[10],inactive
same,outcome,[8],inactive
same,outcome,[11],inactive
CC(=O)c1c(O)c(C)c(O)c(Cc2c(O)c3c(c(C(=O)/C=C/c4ccccc4)c2O)OC(C)(C)C=C3)c1O,outcome,[12],inactive
NC(=O)c1cc(N2CC2)c([N+](=O)[O-])cc1[N+](=O)[O-],Potency,[13],inactive
same,Potency,[14],inactive
same,Potency,[15],inactive
CC(=O)NBr,Potency,[13],inactive
same,Potency,[14],inactive
same,Potency,[15],inactive
CC1=C2C[C@H]3[C@@H](CC=C4C[C@@H](O)CC[C@@]43C)[C@@H]2CC[C@]12O[C@@H]1C[C@H](C)CN[C@H]1[C@H]2C,outcome,[12],inactive
C[C@]12CC[C@H]3[C@@H](CC[C@@]45O[C@@H]4C(O)=C(C#N)C[C@]35C)[C@@H]1CC[C@@H]2O,outcome,[12],inactive
C[N+]1(C)CCc2cc3c(cc2[C@H]1[C@@H]1OC(=O)c2c1ccc1c2OCO1)OCO3,Potency,[13],inactive
same,Potency,[14],inactive
same,Potency,[15],inactive
CC(N)[C@H](O)c1ccc(O)c(O)c1 (some centres not stated),Potency,[13],inactive
same,Potency,[14],inactive
same,Potency,[15],inactive
COc1ccc(OC)c(C(O)C(C)N)c1 (configuration not stated),Potency,[13],inactive
same,Potency,[14],inactive
same,Potency,[15],inactive
same,outcome,[16],inactive
same,outcome,[11],inactive
Oc1ccc2c3c1O[C@H]1c4[nH]c5ccccc5c4C[C@@]4(O)C(C2)N(CC2CC2)CCC314 (some centres not stated),Potency,[13],inactive
same,Potency,[14],inactive
same,Potency,[15],inactive
CN1CC[C@@]2(C)c3cc(O)ccc3N(C)C12 (some centres not stated),Potency,[13],inactive
same,Potency,[15],12.6 µM (active)
N[C@@H](Cn1oc(=O)[nH]c1=O)C(=O)O,Potency,[13],inactive
same,Potency,[14],inactive
same,Potency,[15],inactive
O=[N+]([O-])c1cc(O)c(O)c([N+](=O)[O-])c1,outcome,[17],inactive
same,Potency,[14],inactive
same,Potency,[15],inactive
CC(Cc1ccc(OCC(=O)O)cc1)NCC(O)c1cccc(Cl)c1 (configuration not stated),Potency,[13],inactive
same,Potency,[14],inactive
same,Potency,[15],inactive
Clc1ccc(N2CC3CCC(C2)N3)nn1,Potency,[13],inactive
same,Potency,[14],inactive
same,Potency,[15],inactive
NC(C(=O)O)c1cc(=O)[nH]o1 (configuration not stated),Potency,[13],inactive
same,Potency,[14],inactive
same,Potency,[15],inactive
CCCN(CCC)[C@@H]1CCc2cccc(O)c2C1,Potency,[13],inactive
same,Potency,[14],inactive
same,Potency,[15],inactive
CC12NC(Cc3ccccc31)c1ccccc12 (configuration not stated),Potency,[13],inactive
same,Potency,[14],inactive
same,Potency,[15],inactive
c1ccc2cc(CC3=NCCN3)ccc2c1,Potency,[13],inactive
same,Potency,[14],inactive
same,Potency,[15],inactive
c1ccc2c(c1)[I+]c1ccccc1-2,Potency,[13],8.91 µM (active)
same,Potency,[15],inactive
O=C1CC[C@@]2(O)C3Cc4ccc(O)c5c4C2(CCN3CC2CC2)[C@H]1O5 (some centres not stated),outcome,[17],inactive
N#CCCN,Potency,[13],inactive
same,Potency,[14],inactive
same,Potency,[15],inactive
CCCN1CCc2cccc3c2[C@H]1Cc1ccc(O)c(O)c1-3,Potency,[13],inactive
same,Potency,[14],inactive
same,Potency,[15],inactive
C[C@]12Cc3cn4c(nc3C=C1CCC1C2CC[C@@]2(C)[C@H]1CC[C@@]2(O)C#N)nc1ccccc14 (some centres not stated),outcome,[17],inactive
same,Potency,[14],inactive
same,Potency,[15],inactive
CCN1C[C@@]2(COC)C3[C@@H](OC)C4[C@@H]1C3([C@@H]1C[C@]3(O)[C@H](OC(=O)c5ccccc5)[C@@H]1[C@]4(OC(C)=O)[C@@H](O)[C@@H]3OC)[C@H](OC)C[C@H]2O,Potency,[13],inactive
same,Potency,[14],inactive
same,Potency,[15],inactive
Cc1cc([C@@H]2CCCN2C)on1,Potency,[13],inactive
same,Potency,[14],inactive
same,Potency,[15],inactive
CN(N=O)c1cc(O)ccc1O,outcome,[17],inactive
same,Potency,[14],inactive
same,Potency,[15],inactive
CCn1cnc2c(Nc3cccc(Cl)c3)nc(N[C@@H]3CCCC[C@@H]3N)nc21,Potency,[13],2.51 µM (active)
same,Potency,[14],inactive
same,Potency,[15],inactive
CCNC(=O)[C@H]1O[C@@H](n2cnc3c(N)ncnc32)[C@H](O)[C@@H]1O,Potency,[13],inactive
same,Potency,[14],inactive
same,Potency,[15],inactive
CC(C)(C)c1cc(C=C(C#N)C#N)cc(C(C)(C)C)c1O,outcome,[17],inactive
same,Potency,[14],70.8 µM (active)
same,Potency,[15],inactive
CC(N)Cc1c[nH]c2ccc(O)cc12 (configuration not stated),Potency,[13],inactive
same,Potency,[14],inactive
same,Potency,[15],inactive
CN1CCc2cccc(Cl)c2CC1,Potency,[13],inactive
same,Potency,[14],inactive
same,Potency,[15],inactive
C[N+](C)(C)CC#CCN1CCCC1=O,Potency,[13],inactive
same,Potency,[14],inactive
same,Potency,[15],inactive
CCCCCCCCCCCCCC(=O)O[C@@H]1[C@@H](C)[C@@]2(O)[C@@H](C=C(CO)C[C@@]3(O)C(=O)C(C)=C[C@@H]23)C2C(C)(C)[C@@]21OC(C)=O (some centres not stated),outcome,[17],inactive
same,Potency,[14],inactive
same,Potency,[15],inactive
CN(C(=O)Cc1ccc(Cl)c(Cl)c1)C(CN1CCCC1)c1cccc(OCC(=O)O)c1 (configuration not stated),Potency,[13],inactive
same,Potency,[14],inactive
same,Potency,[15],inactive
